DUX4 inh – blocks DUX4-driven transcriptional activation. 293T-iDUX4 ZSCAN4-Gaussia luciferase reporter, 24 h; hits give low values. activity change, negative = inhibition, % (no concentration beside the values). 37,000 compounds, 0.8% hits. AID 1224904;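 active = mean inhibition of at least 10% in the main channel, exceeding the control channel by a set limit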
A number is an active result; ! = not confirmed by another sample. This excerpt belongs to a sample that is enriched for hits.

Screening CC=Cc1ccc2n(c1=O)C[C@@H]1[C@@H](CO)[C@H](C(=O)NCC3CCCCC3)N(C(C)=O)[C@H]21 (mixture of isomers) returned DUX4 inh inactive.
`COc1ccc2c3c([nH]c2c1)[C@@H](CO)N(C(=O)c1ccncc1)CC31CCN(C(=O)NC(C)C)CC1` gave DUX4 inh inactive.
`COc1ccc2c3c(n(C)c2c1)[C@H](CO)N(S(C)(=O)=O)CC31CCN(Cc2cccnc2)CC1` gave DUX4 inh inactive.
`COc1ccc([C@H]2CC=CC[C@H](C)Oc3ccccc3C(=O)N(C)[C@@H](C)C(=O)N2)c(OC)c1` (mixture of isomers) gave DUX4 inh inactive.
`OC[C@H]1Nc2ccc(-c3ccc(F)cc3)cc2[C@@H]2[C@H]1CCN2Cc1ccc(F)cc1` gave DUX4 inh inactive.
Screening C[C@H]1CN([C@@H](C)CO)C(=O)c2ccccc2-c2ccccc2CO[C@@H]1CN(C)Cc1ccc(Cl)c(Cl)c1 returned DUX4 inh -42.
`CNC[C@@H]1OCCCC[C@H](C)Oc2ccc(NC(=O)c3ccncc3)cc2C(=O)N([C@H](C)CO)C[C@@H]1C` gave DUX4 inh inactive.
Screening COc1ccc(C#Cc2ccc([C@H]3[C@@H](CO)N4CCCCN(C)C[C@@H]34)cc2)cc1 returned DUX4 inh inactive.
COc1cccc(S(=O)(=O)N2CCCCN3[C@@H](CO)[C@@H](c4ccc(C#CC5CC5)cc4)[C@@H]3C2)c1 was read as DUX4 inh inactive.
`CC(=O)N1CC[C@@H]2[C@@H](CO)Nc3ccc(C#Cc4cccnc4)cc3[C@@H]21` gave DUX4 inh inactive.
`COc1cccc(S(=O)(=O)N2[C@@H]3CNC[C@H]2C3c2ccc(-c3ccccc3C)cc2)c1` (stereo partly drawn) gave DUX4 inh inactive.
Screening C[C@H]1CN([C@@H](C)CO)C(=O)c2c(c3ccccc3n2C)-c2ccccc2CO[C@@H]1CN(C)C returned DUX4 inh inactive.
For COc1ccccc1NC(=O)N(C)C[C@@H]1OCc2ccccc2-c2c(n(C)c3ccccc23)C(=O)N([C@H](C)CO)C[C@H]1C the results were DUX4 inh inactive.
`C/C=C/c1ccc(C2[C@@H]3CN(S(=O)(=O)c4ccc(F)cc4)C[C@H]2N3)cc1` (stereo partly drawn) gave DUX4 inh inactive.
For COc1ccc2c3c(n(C)c2c1)[C@@H](CO)N(CC1CC1)CC31CCN(C(C)=O)CC1 the results were DUX4 inh inactive.
Screening Cc1ccc(S(=O)(=O)NCC[C@H]2CC[C@@H](NS(=O)(=O)c3ccccc3Cl)[C@@H](CO)O2)cc1 returned DUX4 inh inactive.
Screening CC(C)(O)C#Cc1ccc([C@H]2[C@@H](CO)N3CCCCN(Cc4ccccc4F)C[C@@H]23)cc1 returned DUX4 inh inactive.
Screening Cc1ccccc1-c1ccc([C@H]2[C@H](CO)N3CCCCN(S(=O)(=O)c4ccc(F)cc4)C[C@@H]23)cc1 returned DUX4 inh -56.
CCC(=O)N1CC2(CCN(Cc3cncnc3)CC2)c2c([nH]c3cc(OC)ccc23)[C@H]1CO was read as DUX4 inh inactive.
Screening O=C(c1cccc(F)c1)N1CC[C@@H]2[C@H]1c1cc(-c3cccc(F)c3)ccc1N[C@@H]2CO returned DUX4 inh inactive.
OC[C@@H]1[C@@H](c2ccc(C#CC3(O)CCCC3)cc2)[C@H]2CN(Cc3ccncc3)CCCCN12 was read as DUX4 inh inactive.
O=C(O)C[C@H]1C[C@@H]2c3cc(NC(=O)NC4CCCC4)ccc3O[C@@H]2[C@@H](CO)O1 was read as DUX4 inh inactive.
`CCCC#Cc1ccc([C@@H]2[C@H](CO)N3CCCCN(S(=O)(=O)Cc4ccccc4)C[C@@H]23)cc1` gave DUX4 inh inactive.
For COc1ccc2c3c(n(C)c2c1)[C@@H](CO)N(CC1CC1)CC31CCN(C(=O)c2ccccc2)CC1 the results were DUX4 inh -32.4.
`CC(=O)N1CC(=O)N2[C@H](CO)[C@H](c3ccc(C#Cc4cccnc4)cc3)[C@@H]2C1` gave DUX4 inh -10.9.
For O=C(c1ccccc1)N1CC[C@@H]2[C@H]1c1cc(C#Cc3cccc(F)c3)ccc1N[C@@H]2CO the results were DUX4 inh inactive.
`COc1cccc(S(=O)(=O)Nc2ccc3c(c2)C(=O)N(C)[C@@H]2CC[C@H](CC(=O)O)O[C@H]2CO3)c1` gave DUX4 inh inactive.
Screening O=C(C[C@@H]1C[C@H]2c3cc(NC(=O)NC4CCCC4)ccc3O[C@H]2[C@H](CO)O1)NCC1CC1 returned DUX4 inh inactive.
`Cc1ccccc1-c1ccc(C2[C@@H]3CN(S(=O)(=O)c4ccccc4C)C[C@H]2N3)cc1` (stereo partly drawn) gave DUX4 inh -36!.
`C[C@@H]1C/C=C\C[C@@H](c2ccc3c(c2)OCO3)NC(=O)[C@@H](c2ccccc2)CC(=O)N1` gave DUX4 inh inactive.
For Cc1ccc(S(=O)(=O)Nc2ccc3c(c2)C(=O)N([C@H](C)CO)C[C@@H](C)[C@H](CN(C)Cc2ccc4c(c2)OCO4)OCCCC[C@H](C)O3)cc1 the results were DUX4 inh inactive.
For Cc1ccccc1-c1ccc(C2[C@@H]3CN(C(=O)C4CCOCC4)C[C@H]2N3)cc1 (stereo partly drawn) the results were DUX4 inh inactive.
`COc1ccc2c3c(n(C)c2c1)[C@H](CO)N(C(=O)CN1CCOCC1)CC31CN(C(=O)C2CC2)C1` gave DUX4 inh inactive.
Screening CC(=O)N1CC(=O)N2[C@@H](CO)[C@H](c3ccc(C#Cc4cccnc4)cc3)[C@@H]2C1 returned DUX4 inh inactive.
For C[C@H](CO)N1C[C@H](C)[C@@H](CN(C)Cc2ccc(F)cc2)OCc2ccccc2-c2ccccc2C1=O the results were DUX4 inh inactive.
Screening COc1ccc(C#Cc2ccc([C@@H]3[C@@H](CO)N4CCCCN(Cc5ccncc5)C[C@H]34)cc2)cc1 returned DUX4 inh -25.7.
For C[C@@H]1CN([C@@H](C)CO)C(=O)c2ccccc2-c2ccccc2CO[C@@H]1CN(C)Cc1cccc(C(F)(F)F)c1 the results were DUX4 inh -63.
For O=S(=O)(c1ccc(-c2ccccc2)cc1)N1C[C@@H]2N[C@H](C1)C2c1ccc(-c2ccncc2)cc1 (stereo partly drawn) the results were DUX4 inh -33.
For COc1cccc(C#Cc2ccc3c(c2)[C@@H]2[C@@H](CCN2C(=O)c2ccc(F)cc2)[C@@H](CO)N3)c1 the results were DUX4 inh inactive.
C[C@@H]1CN([C@H](C)CO)C(=O)c2cc(NC(=O)CCN3CCOCC3)ccc2O[C@H]1CN(C)Cc1ccc(C(F)(F)F)cc1 was read as DUX4 inh inactive.
COc1ccc2c3c([nH]c2c1)[C@H](CO)N(C(=O)c1ccccc1)CC31CN(C(=O)CC2CC2)C1 was read as DUX4 inh inactive.
For O=C(Nc1ccccc1F)N1CCCCN2[C@H](C1)[C@H](c1ccc(C#Cc3cccnc3)cc1)[C@@H]2CO the results were DUX4 inh inactive.
`C(=C\c1ccc(C2[C@H]3CNC[C@@H]2N3Cc2cncnc2)cc1)/c1ccccc1` (stereo partly drawn) gave DUX4 inh inactive.
COc1ccc2c3c(n(C)c2c1)[C@H](CO)N(CC1CC1)CC31CN(C(=O)NC2CCCC2)C1 was read as DUX4 inh inactive.
Screening C[C@@H]1CN([C@@H](C)CO)C(=O)c2ccccc2-c2ccccc2CO[C@@H]1CN(C)Cc1ccc(C(F)(F)F)cc1 returned DUX4 inh inactive.
Screening CC(C)[C@@H]1COCc2cn(nn2)CC[C@@H](Cc2ccc(Cl)cc2)C(=O)N1 returned DUX4 inh inactive.

Source: PubChem BioAssay (Broad Institute)
